Drawing on PubChem BioAssay (Tox21), this text covers outcome and Potency for 9 compounds.

Several values for one entry are separate records, joined by “and”; a condition that tells them apart may be missing. Equal entries are not always repeated. Inconclusive results are not listed. More than one record can exist for a structure, and the calls need not agree. Activity calls are given as the source filed them. Unless noted, calls follow the shape of the dose curve; as a rule, active = well fitted curve in the direction sought with a large enough effect in the repeat runs; inconclusive = weak or mixed curves; inactive = no such curve, though single readings can be large; an effect the other way counts as inactive or inconclusive.

Experiment [1] can be described thus: qHTS assay to identify small molecule agonists of the sonic hedgehog signaling (Shh) pathway (AID 1259368; calls by dose curve;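 also: NIH/3T3-derived 3T3Gli1-Luc cells carrying a stable Gli1-driven firefly luciferase reporter; series mostly up to about 92 µM; nearly all actives have a fitted effect of over 15% in size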). The method, boiled down:
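NIH/3T3-derived 3T3Gli1-Luc cells with stably integrated Gli1-driven firefly luciferase, 2,000 cells/well, compounds added after 4 hr. Incubated 24 hr at 37C, 5% CO2; luminescence read after 30 min with luciferase reagent at room temperature.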

Experiment [2] in a line: qHTS assay to identify small molecule antagonists of the sonic hedgehog signaling (Shh) pathway (AID 1259369; calls by dose curve; also: nearly all actives have a fitted effect of over 45% in size; also: potency is read from the fitted curve at half-maximal effect). The procedure, abridged: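 NIH/3T3-derived Gli1-Luc reporter cells plated 4 h, dosed with compound, then stimulated with conditioned medium for 24 h at 37 C. Firefly luciferase luminescence read after 30 min with detection reagent at room temperature.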
Experiment [3] addresses Estrogen receptor beta (Homo sapiens) (UniProt Q92731). In words: qHTS assay to identify small molecule agonists of the estrogen receptor beta (ER-beta) signaling pathway (AID 1259377; active = well fitted activation curve with a large enough effect in the signal ratio in the repeat runs, not every such curve was filed as active; the % refers to the signal ratio). The procedure, abridged:
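In HEK293T cells bearing a UAS-beta-lactamase reporter under ER-beta control, DMSO-delivered compounds were incubated for 16 hr at 37C. Activity was detected as fluorescence 2 hours after LiveBLAzer B/G FRET substrate addition.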
In general terms: qHTS replaces the single test concentration by a dilution series.

A short description of experiment [4]: qHTS assay to identify small molecule agonists of the androgen receptor (AR) signaling pathway in the presence of an antagonist - cell viability counter screen (AID 1259379).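 Also: MDA-kb2 human breast cancer cells carrying an MMTV luciferase reporter; series mostly up to about 92 µM; nearly all actives have a fitted effect of over 25% in size.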 The procedure, abridged: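 MDA-kb2 cells (MMTV-luciferase, AR/GR), 3,000/well, 5 h attachment, then 3.0 µM nilutamide (final) and compounds at 15 concentrations. Viability by CellTiter-Fluor fluorescence after 16 h at 37 °C, 0% CO2, in the reporter wells.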

Experiment [5] can be described thus: qHTS assay to identify small molecule agonists of the estrogen receptor beta (ER-beta) signaling pathway - cell viability counter screen (AID 1259380). Also: nearly all actives have a fitted effect of over 30% in size. The method, boiled down: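 ER-beta-UAS-bla HEK293T cells in medium with 2% charcoal-stripped FBS, pre-incubated 6 hr, then treated 16 hr at 37C. Cytotoxicity read in the same wells by CellTiter-Glo luminescence after 30 min at room temperature.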

Experiment [6] can be described thus: qHTS assay to identify small molecule antagonists of the estrogen receptor beta (ER-beta) signaling pathway - cell viability counter screen (AID 1259382).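 Also: HEK293T cells carrying ER-beta-UAS-bla reporter stimulated with estradiol; series mostly up to about 92 µM; nearly all actives have a fitted effect of over 55% in size.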 The method, boiled down: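 ER-beta-UAS-bla HEK293T cells in 2% charcoal-stripped FBS medium, treated with compound plus 1 nM 17-beta-estradiol for 16 h at 37C. Viability read by CellTiter-Glo luminescence after 30 min at room temperature in the same wells.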

The nature of experiment [7]: qHTS assay to identify small molecule agonists or antagonists of the thyroid stimulating hormone receptor (TSHR) signaling pathway - wild type cell line counter screen (AID 1259384; calls by dose curve). The procedure, abridged: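 Counter screen in untransfected Hek293: compounds (15-point titration, triplicate) plus phosphodiesterase inhibitor Ro20-1724 added after 18 h plating; 30 min RT. Intracellular cAMP via competitive d2/cryptate immunoassay, 1 h incubation.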

The target of experiment [8] is Thyrotropin receptor (Homo sapiens) (UniProt P16473). In words: qHTS assay to identify small molecule antagonists of the thyroid stimulating hormone receptor (TSHR) signaling pathway (AID 1259385; calls by dose curve; also: nearly all actives have a fitted effect of over 20% in size). The method, boiled down:
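Antagonist mode: compound-treated TSHR-expressing HEK293 cells were stimulated with 1.5 ng/mL TSH (final) in presence of Ro20-1724 for 30 min at RT. HTRF cAMP detection after 1 h; each compound tested at 15 concentrations, triplicate.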

The nature of experiment [9]: qHTS assay to identify small molecule agonists of the estrogen receptor alpha (ER-alpha) signaling pathway in the presence of an antagonist - cell viability counter screen (AID 1259386).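 Also: cells exposed to compounds for 22 h at 37 °C before the viability read; nearly all actives have a fitted effect of over 30% in size.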 Also: potency is read from the fitted curve at half-maximal effect. The procedure, abridged:
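Cell viability in VM7Luc4E2 cells (endogenous full-length ER-alpha) measured by CellTiter-Fluor fluorescence in the same wells as the luciferase screen. Cells pre-cultured 5 days in charcoal-stripped serum, then treated 22 h with compounds at 15 concentrations plus 10.0nM ICI-182,780.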

The target of experiment [10] is Progesterone receptor (Homo sapiens) (UniProt P06401). Put plainly: qHTS assay to identify small molecule agonists of the progesterone receptor (PR) signaling pathway (AID 1346784; calls by dose curve; also: nearly all actives have a fitted effect of over 30% in size). The method, boiled down: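 Using charcoal-stripped serum (2%) to limit endogenous steroids, PR-UAS-bla HEK 293T cells received compounds for 16 hr at 37C after 6 hr plating; beta-lactamase FRET fluorescence was recorded following 2 hr substrate loading at room temperature.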
Chain of Progesterone receptor (Homo sapiens) (P06401 whole entry, looked up): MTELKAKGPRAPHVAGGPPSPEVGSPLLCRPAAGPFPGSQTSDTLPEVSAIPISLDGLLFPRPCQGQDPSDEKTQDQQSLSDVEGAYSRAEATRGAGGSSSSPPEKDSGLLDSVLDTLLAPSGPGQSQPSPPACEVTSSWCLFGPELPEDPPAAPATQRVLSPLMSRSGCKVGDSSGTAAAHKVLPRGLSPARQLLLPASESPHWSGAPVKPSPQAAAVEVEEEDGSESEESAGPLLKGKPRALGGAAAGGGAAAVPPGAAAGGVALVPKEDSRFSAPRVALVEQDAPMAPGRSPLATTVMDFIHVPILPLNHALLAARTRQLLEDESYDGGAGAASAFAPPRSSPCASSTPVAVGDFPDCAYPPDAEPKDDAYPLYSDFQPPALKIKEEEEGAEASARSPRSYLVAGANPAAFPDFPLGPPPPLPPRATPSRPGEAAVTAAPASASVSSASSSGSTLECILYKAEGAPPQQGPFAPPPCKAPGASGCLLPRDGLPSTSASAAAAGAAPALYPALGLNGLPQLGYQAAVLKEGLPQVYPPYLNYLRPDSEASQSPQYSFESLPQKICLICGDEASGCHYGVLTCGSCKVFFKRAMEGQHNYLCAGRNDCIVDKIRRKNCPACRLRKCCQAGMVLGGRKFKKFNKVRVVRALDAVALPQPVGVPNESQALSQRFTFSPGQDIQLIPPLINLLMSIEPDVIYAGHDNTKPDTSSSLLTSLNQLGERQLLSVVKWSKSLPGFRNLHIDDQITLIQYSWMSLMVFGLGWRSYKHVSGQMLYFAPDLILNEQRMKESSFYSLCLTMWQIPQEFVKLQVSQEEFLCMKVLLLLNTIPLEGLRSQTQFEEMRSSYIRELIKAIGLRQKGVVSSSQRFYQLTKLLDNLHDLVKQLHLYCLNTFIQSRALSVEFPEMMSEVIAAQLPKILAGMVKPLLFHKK

The target is the same in experiment [11]. In words: qHTS assay to identify small molecule antagonists of the progesterone receptor (PR) signaling pathway (AID 1346795; active = well fitted inhibition curve with a large enough effect in the signal ratio in the repeat runs, not every such curve was filed as active; the % refers to the signal ratio). The method, boiled down:
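Inhibition of R5020-induced (1 nM final) beta-lactamase reporter signal in PR-UAS-bla HEK293T cells was scored by FRET fluorescence after overnight (16 hr) compound treatment.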

Experiment [12] in a line: qHTS assay to identify small molecule agonists of the progesterone receptor (PR) signaling pathway - cell viability counter screen (AID 1346799; calls by dose curve; also: nearly all actives have a fitted effect of over 45% in size). The method, boiled down:
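Cytotoxicity in PR-bla HEK293T cells: 16 h compound, 37C; CellTiter-Glo added post-FRET read; luminescence after 30 min RT.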

The nature of experiment [13]: qHTS assay to identify small molecule antagonists of the TGF-beta/Smad signaling pathway - cell viability counter screen (AID 1346824). Also: nearly all actives have a fitted effect of over 50% in size. The method, boiled down:
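Cytotoxicity counter-screen run in the same wells as the beta-lactamase Smad reporter read: CellTiter-Glo luminescence after 30 min at room temperature. HEK 293T SBE-bla cells had 5 hr compound exposure at 37 C with TGF-beta1 (0.25 ng/mL stock).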

Experiment [14] can be described thus: qHTS assay to identify small molecule agonists of the TGF-beta/Smad signaling pathway - cell viability counter screen (AID 1346829). Also: top concentration of the series differs between compounds; nearly all actives have a fitted effect of over 45% in size. The method, boiled down:
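Cytotoxicity counter screen: CellTiter-Glo luminescence (30 min, room temperature) measured in the SBE-bla HEK 293T reporter wells after 5 hr compound treatment at 37 C and the 2 hr substrate step.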

Experiment [15] in a line: qHTS assay to identify small molecule agonists of the TGF-beta/Smad signaling pathway (AID 1346859; active = well fitted activation curve with a large enough effect in the signal ratio in the repeat runs, not every such curve was filed as active; the % refers to the signal ratio; also: series mostly up to about 77 µM). The procedure, abridged: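 Stable Smad binding element-beta-lactamase HEK 293T cells; 5 hr compound exposure at 37 C under 5% CO2; 2 hr room-temperature substrate step; fluorescence excited at 405 nm, collected at 460 nm and 530 nm.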
For experiment [16], the target named is Thyrotropin-releasing hormone receptor (Homo sapiens) (UniProt P34981). Put plainly: qHTS assay to identify small molecule antagonists of the thyrotropin-releasing hormone receptor (TRHR) signaling pathway (AID 1346877; active = well fitted inhibition curve with a large enough effect in the repeat runs, not every such curve was filed as active; also: series mostly up to about 51 µM). The method, boiled down:
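TRHR-expressing HEK293 cells loaded with calcium dye for 2 h at 37 C; compounds pre-incubated 5 min at room temperature before TRH challenge at 1 nM final. Intracellular calcium fluorescence read kinetically for 3 min; 15 concentrations in triplicate.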

Experiment [17] can be described thus: qHTS assay to identify small molecule antagonists of the progesterone receptor (PR) signaling pathway - cell viability counter screen (AID 1346798). Also: series mostly up to about 92 µM; nearly all actives have a fitted effect of over 50% in size. The method, boiled down:
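ATP content as viability readout: CellTiter-Glo luminescence, 30 min room temperature, in PR-UAS-bla HEK293T cells after 16 hr compound/R5020 treatment at 37C and 5% CO2.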

Experiment [18] deals with Androgen receptor (Homo sapiens) (UniProt P10275). Put plainly: qHTS assay to identify small molecule agonists of the androgen receptor (AR) signaling pathway in the presence of an antagonist (AID 1259381; calls by dose curve; also: nearly all actives have a fitted effect of over 15% in size). The procedure, abridged:
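MDA-kb2 cells carrying MMTV-luciferase (AR/GR responsive), 3,000 cells/well, co-treated with 3.0 uM nilutamide final. Compounds at 15 concentrations, 16 hr at 37C without CO2. Luciferase luminescence read after 30 min with ONE-Glo.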

Experiment [19] deals with Estrogen receptor (Homo sapiens) (UniProt P03372). Put plainly: qHTS assay to identify small molecule agonists of the estrogen receptor alpha (ER-alpha) signaling pathway in the presence of an antagonist (AID 1259383; calls by dose curve; also: top concentration of the series differs between compounds; nearly all actives have a fitted effect of over 15% in size). The procedure, abridged: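 VM7Luc4E2 cells express endogenous full-length ER-alpha with an ERE-luciferase reporter and were hormone-deprived for 5 days. Compounds at 15 concentrations were added with 10.0nM ICI-182,780 for 22hr at 37C. Luminescence was read with ONE-Glo.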
Chain of Estrogen receptor (Homo sapiens) (P03372 whole entry, looked up): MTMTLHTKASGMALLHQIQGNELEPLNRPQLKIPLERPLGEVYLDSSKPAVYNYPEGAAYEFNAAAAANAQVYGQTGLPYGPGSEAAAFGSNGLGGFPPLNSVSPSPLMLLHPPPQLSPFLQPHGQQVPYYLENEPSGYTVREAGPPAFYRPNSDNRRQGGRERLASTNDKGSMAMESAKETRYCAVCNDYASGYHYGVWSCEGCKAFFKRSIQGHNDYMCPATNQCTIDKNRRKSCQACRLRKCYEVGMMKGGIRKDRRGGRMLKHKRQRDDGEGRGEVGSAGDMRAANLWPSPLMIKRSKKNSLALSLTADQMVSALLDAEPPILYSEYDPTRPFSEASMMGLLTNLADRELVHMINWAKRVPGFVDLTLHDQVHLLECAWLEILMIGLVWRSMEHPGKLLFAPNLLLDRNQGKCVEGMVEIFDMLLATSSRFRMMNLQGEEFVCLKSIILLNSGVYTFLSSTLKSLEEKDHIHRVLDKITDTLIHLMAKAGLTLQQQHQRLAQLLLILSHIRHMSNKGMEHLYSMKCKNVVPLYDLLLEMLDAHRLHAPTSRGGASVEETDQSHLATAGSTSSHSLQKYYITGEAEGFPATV

Chain of Thyrotropin receptor (Homo sapiens) (P16473 whole entry, looked up): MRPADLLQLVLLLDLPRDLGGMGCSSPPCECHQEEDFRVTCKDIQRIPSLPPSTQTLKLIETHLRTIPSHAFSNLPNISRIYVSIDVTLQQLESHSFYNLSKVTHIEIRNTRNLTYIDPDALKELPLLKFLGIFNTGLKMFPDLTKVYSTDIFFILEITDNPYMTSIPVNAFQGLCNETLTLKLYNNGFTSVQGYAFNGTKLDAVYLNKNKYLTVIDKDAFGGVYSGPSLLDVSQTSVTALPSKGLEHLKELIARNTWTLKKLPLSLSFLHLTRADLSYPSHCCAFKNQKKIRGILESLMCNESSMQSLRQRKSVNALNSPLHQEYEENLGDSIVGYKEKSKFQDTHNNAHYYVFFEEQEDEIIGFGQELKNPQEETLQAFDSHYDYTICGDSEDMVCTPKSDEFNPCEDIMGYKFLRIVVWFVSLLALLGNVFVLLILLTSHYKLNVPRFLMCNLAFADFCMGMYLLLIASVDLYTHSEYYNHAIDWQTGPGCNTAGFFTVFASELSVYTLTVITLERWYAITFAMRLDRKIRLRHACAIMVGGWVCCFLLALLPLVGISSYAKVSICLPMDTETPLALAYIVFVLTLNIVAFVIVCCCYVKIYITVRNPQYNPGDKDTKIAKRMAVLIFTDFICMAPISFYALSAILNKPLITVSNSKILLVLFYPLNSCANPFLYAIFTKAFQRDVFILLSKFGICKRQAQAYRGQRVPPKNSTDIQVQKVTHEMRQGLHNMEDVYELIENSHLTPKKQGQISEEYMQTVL
Chain of Androgen receptor (Homo sapiens) (P10275 whole entry, looked up): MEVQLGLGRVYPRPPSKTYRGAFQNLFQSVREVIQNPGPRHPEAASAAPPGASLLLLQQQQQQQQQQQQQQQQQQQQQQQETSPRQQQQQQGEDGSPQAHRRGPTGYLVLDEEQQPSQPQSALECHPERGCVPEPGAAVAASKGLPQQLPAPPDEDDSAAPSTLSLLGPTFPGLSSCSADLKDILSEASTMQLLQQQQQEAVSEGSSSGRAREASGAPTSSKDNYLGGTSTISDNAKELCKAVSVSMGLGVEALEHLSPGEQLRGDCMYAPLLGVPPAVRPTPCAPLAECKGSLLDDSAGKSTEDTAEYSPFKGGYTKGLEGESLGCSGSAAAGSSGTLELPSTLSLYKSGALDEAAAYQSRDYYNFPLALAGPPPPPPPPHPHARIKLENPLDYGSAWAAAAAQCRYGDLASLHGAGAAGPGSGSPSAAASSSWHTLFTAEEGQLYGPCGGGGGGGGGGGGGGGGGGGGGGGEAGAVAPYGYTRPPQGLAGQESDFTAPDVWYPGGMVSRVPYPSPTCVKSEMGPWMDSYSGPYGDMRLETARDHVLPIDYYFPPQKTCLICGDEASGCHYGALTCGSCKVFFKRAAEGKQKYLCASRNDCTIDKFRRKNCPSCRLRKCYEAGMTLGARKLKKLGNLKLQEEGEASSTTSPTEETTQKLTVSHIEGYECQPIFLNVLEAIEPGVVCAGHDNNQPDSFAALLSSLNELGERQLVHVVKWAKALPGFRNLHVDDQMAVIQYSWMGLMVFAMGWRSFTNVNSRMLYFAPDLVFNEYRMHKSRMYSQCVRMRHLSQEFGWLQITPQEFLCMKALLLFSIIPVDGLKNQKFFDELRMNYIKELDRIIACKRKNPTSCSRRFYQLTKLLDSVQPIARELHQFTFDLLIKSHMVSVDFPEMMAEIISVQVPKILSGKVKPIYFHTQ
Chain of Estrogen receptor beta (Homo sapiens) (Q92731 whole entry, looked up): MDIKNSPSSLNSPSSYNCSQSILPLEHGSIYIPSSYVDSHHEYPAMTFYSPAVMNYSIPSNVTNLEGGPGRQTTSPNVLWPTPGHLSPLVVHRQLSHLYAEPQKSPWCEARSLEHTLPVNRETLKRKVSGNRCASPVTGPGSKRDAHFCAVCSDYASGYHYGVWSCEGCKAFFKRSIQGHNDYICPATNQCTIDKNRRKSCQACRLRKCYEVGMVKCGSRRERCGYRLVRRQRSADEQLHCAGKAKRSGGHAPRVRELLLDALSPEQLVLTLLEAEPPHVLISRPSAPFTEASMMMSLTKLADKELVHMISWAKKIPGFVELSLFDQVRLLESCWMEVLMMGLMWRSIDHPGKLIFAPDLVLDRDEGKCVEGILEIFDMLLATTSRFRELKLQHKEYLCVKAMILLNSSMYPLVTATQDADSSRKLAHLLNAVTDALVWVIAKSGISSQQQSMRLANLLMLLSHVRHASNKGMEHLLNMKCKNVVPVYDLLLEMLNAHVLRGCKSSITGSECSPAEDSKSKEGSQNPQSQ
Chain of Thyrotropin-releasing hormone receptor (Homo sapiens) (P34981 whole entry, looked up): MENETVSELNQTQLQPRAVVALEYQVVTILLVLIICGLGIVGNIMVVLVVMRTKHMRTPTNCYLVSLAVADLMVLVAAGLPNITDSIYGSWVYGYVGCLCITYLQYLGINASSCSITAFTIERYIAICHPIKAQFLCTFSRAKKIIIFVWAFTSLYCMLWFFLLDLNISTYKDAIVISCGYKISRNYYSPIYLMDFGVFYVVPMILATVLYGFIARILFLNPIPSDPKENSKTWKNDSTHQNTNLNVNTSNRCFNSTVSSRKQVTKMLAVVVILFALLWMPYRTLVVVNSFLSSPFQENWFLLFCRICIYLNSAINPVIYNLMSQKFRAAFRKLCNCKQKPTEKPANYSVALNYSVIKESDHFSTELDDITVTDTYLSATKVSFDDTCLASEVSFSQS

For `Nc1ccc([As](=O)(O)O)cc1`, the compound was classed as inactive in experiment [1], in experiment [6], in experiment [7], in [8], in [12] and in experiment [15]. Besides, in experiment [16], the outcome was inactive. For the same compound, the Potency result in [2], in experiment [3], in experiment [4], in experiment [5], in [9] and in experiment [10] was “inactive” in each case. Besides, the Potency entry in experiment [11], in experiment [13] and in experiment [14] was “inactive” throughout.
For the compound `COP(=S)(OC)SCN1C(=O)c2ccccc2C1=O`, the outcome in [1], in experiment [6], in [7], in experiment [8], in experiment [12] and in [16] was inactive. In experiment [2], the Potency is 54.5 µM (active). The Potency entry in experiment [3], in experiment [4], in experiment [5], in experiment [9], in experiment [10] and in experiment [11] was “inactive” each time. Moreover, the Potency entry in experiment [17], in experiment [13] and in experiment [14] was “inactive” throughout.
Regarding `CNC(=O)O/N=C(\SC)C(=O)N(C)C`, the compound was called inactive in [1], in experiment [18], in [6], in experiment [19], in experiment [7] and in [8]. In addition, the outcome in experiment [12] was inactive. The Potency entry in [2], in experiment [3], in [5], in experiment [9], in [10] and in [11] was “inactive” throughout. In addition, the Potency result in [17], in experiment [13] and in experiment [14] was “inactive” each time.
Take `Clc1cnc(Oc2ccc(Oc3ncc(Cl)cc3Cl)cc2)c(Cl)c1`: the call in [1], in [6], in experiment [7], in [8], in experiment [12] and in experiment [15] was inactive. Besides, the Potency entry in [2], in experiment [3], in experiment [4], in experiment [5], in experiment [9] and in experiment [10] was “inactive” throughout. In addition, the Potency entry in experiment [11], in [17], in [13] and in [14] was “inactive” in each case.
Regarding `Nc1ccc(N)cc1`, the result in [1], in [6], in experiment [7], in [12] and in experiment [16] was inactive. Also, the Potency in experiment [2] was 54.7 µM (active) and 48.6 µM (active) and inactive; in [9], 54.7 µM (active) and 54.5 µM (active). The Potency result in experiment [3], in experiment [4], in experiment [5], in experiment [10], in experiment [11] and in experiment [13] was “inactive” each time. In addition, the Potency result in [14] was “inactive”.
For the compound `CC(C)CCCCCCOC(=O)c1ccccc1C(=O)OCCCCCCC(C)C`, the outcome in experiment [1], in experiment [18], in [6], in [7], in experiment [8] and in experiment [12] was inactive. The compound was classed as inactive in experiment [15] and in [16]. The Potency entry in experiment [2], in experiment [4], in [5], in experiment [9], in experiment [10] and in experiment [11] was “inactive” in each case. Further, the Potency entry in experiment [17], in [13] and in experiment [14] was “inactive” in each case.
Turning to `O=C(O)C(Br)Br`, the compound was classed as inactive in [1], in [6], in experiment [12] and in experiment [16]. Further, the Potency result in [2], in experiment [3], in [4], in experiment [5], in experiment [9] and in experiment [10] was “inactive” throughout. The Potency entry in experiment [11], in experiment [17], in experiment [13] and in [14] was “inactive” in each case.
On to `O=C(O)c1cc(Oc2ccc(C(F)(F)F)cc2Cl)ccc1[N+](=O)[O-]`, for which the outcome in experiment [1], in experiment [6], in experiment [7], in [8], in experiment [12] and in experiment [16] was inactive. Besides, the Potency result in experiment [2], in [3], in experiment [4], in [5], in experiment [9] and in experiment [10] was “inactive” in each case. Further, the Potency result in experiment [11], in [13] and in [14] was “inactive” throughout.
With `CN1C(=O)CCS(=O)(=O)C1c1ccc(Cl)cc1` (centres undefined), the compound was called inactive in [1], in [6], in experiment [7], in [8], in [12] and in experiment [15]. Further, the Potency result in experiment [2], in [3], in [4], in [5], in experiment [9] and in experiment [10] was “inactive” throughout. The Potency entry in experiment [11], in experiment [13] and in experiment [14] was “inactive” in each case.
